Measurements published in PubChem BioAssay (NCATS).
Records with an inconclusive call do not appear. The source made the active and inactive calls. Calls come from the whole dose curve; as a rule, active = well fitted inhibition curve with a large enough effect; inconclusive = small, poorly fitted or top-dose-only effect; inactive = flat fitted curve, though single readings scatter.

Legend:
Assay in all cases: qHTS profiling for inhibitors of Plasmodium falciparum proliferation (AID 504749); note: nearly all actives have a fitted effect of over 60% in size
Details in all cases: P. falciparum in erythrocytes, SYBR Green DNA, 72 h; series mostly up to 12.8 µM
CP252 = test system: CP252
Summary of the method: (§1)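 SYBR Green fluorescence (ex 485 nm, em 535 nm) reports parasite DNA after 72 h compound exposure of infected red cells at 0.3% parasitemia, 2.5% hematocrit; signal normalized to 0.29 uM artemisinin and vehicle wells.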

CP256 = test system: CP256
Summary of the method: as §1

CP260 = test system: CP260
Summary of the method: as §1

CP262 = test system: CP262
Summary of the method: as §1

CP265 = test system: CP265
Summary of the method: as §1

CP268 = test system: CP268
Summary of the method: as §1

CP269 = test system: CP269
Summary of the method: as §1

CP286 = test system: CP286
Summary of the method: as §1

CP291 = test system: CP291
Summary of the method: as §1

CP297 = test system: CP297
Summary of the method: as §1

CP305 = test system: CP305
Summary of the method: as §1

CP315 = test system: CP315
Summary of the method: as §1

CP325 = test system: CP325
Summary of the method: as §1

CP329 = test system: CP329
Summary of the method: as §1

CP335 = test system: CP335
Summary of the method: as §1

DFO2036 = test system: DFO2036
Summary of the method: as §1

DIV14 = test system: DIV14
Summary of the method: as §1

DIV17 = test system: DIV17
Summary of the method: as §1

DIV30 = test system: DIV30
Summary of the method: as §1

Dd2 = test system: Dd2
Summary of the method: as §1

ECU = test system: ECU
Summary of the method: as §1

FAB9 = test system: FAB9
Summary of the method: as §1

GB4 = test system: GB4
Summary of the method: as §1

HB3 = test system: HB3
Summary of the method: as §1

ICS = test system: ICS
Summary of the method: as §1

JCK = test system: JCK
Summary of the method: as §1

N140 = test system: N140
Summary of the method: as §1

P93_24 = test system: P93_24
Summary of the method: as §1

P94_40 = test system: P94_40
Summary of the method: as §1

PAD = test system: PAD
Summary of the method: as §1

PC15 = test system: PC15
Summary of the method: as §1

PC26 = test system: PC26
Summary of the method: as §1

PC49 = test system: PC49
Summary of the method: as §1

SC27B = test system: SC27B
Summary of the method: as §1

TAB109 = test system: TAB109
Summary of the method: as §1

TAB113 = test system: TAB113
Summary of the method: as §1

TAB165 = test system: TAB165
Summary of the method: as §1

W2 = test system: W2
Summary of the method: as §1

Measured: Potency

NS(=O)(=O)c1cc([C@@]2(O)NC(=O)c3ccccc32)ccc1Cl
inactive: all assays above
